Assay results as given in PubChem BioAssay AID720647 (Broad Institute, 2013).
The campaign covered roughly 380,000 compounds. About 1,300 (0.34%) were called active. The entries come from a sample that favours actives as a whole. A number with no mark means an inactive call.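 Rule for the calls: active = drop in luminescence signal, shown as inhibition above about 50% in the replicate tests (limit read from the data, passing the limit was not always enough); inconclusive = probably only some replicates passing the limit; inactive = the rest.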

Test system: Drosophila bursicon receptor LGR2 (rickets)
Experiment: inhibitors of bursicon-induced LGR2 CRE-luciferase signal, primary screen, cell-based, HEK293, CRE-luciferase reporter, bursicon stimulation (AID 720647);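 note: agonist challenge used bursicon conditioned medium at about half maximal strength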
Conditions: bursicon-stimulated, 4 h, at 9.99 µM, active compounds read high

Structure (SMILES)	inhibition
CCCNC(=O)[C@H]1[C@H](CO)[C@H]2Cn3c(ccc(-c4cccc(F)c4)c3=O)[C@@H]1N2C(=O)CC	4.62%
Cc1cc(C(=O)COc2ccccc2Cl)c(C)n1C1CC1	-70%
COc1ccc(-c2ccccc2[C@H]2[C@@H](CO)N(C(=O)C3CCC3)[C@H]2C#N)cc1	3.46%
O=C(CSC(=S)N1CCOCC1)c1ccccc1	69.5% (active)
C/C(=N/OC(=O)c1cccc(C(F)(F)F)c1)c1cnccn1	16.7%
CN1[C@H](C(=O)N2CCc3ccccc3C2)[C@@H](CO)[C@@H]2Cn3c(ccc(-c4cncnc4)c3=O)[C@@H]21	1.15%
CCCC(=O)N1CCC2(CC1)CN(C(=O)C1CCCCC1)[C@@H](CO)c1[nH]c3cc(OC)ccc3c12	-2.6%
O=c1oc2ccccc2cc1-c1cn(-c2ccccc2)c(=S)[nH]1	102% (active)
COc1ccc2c3c(n(C)c2c1)[C@@H](CO)N(C(=O)c1ccccn1)CC31CN(C)C1	2.95%
C[C@@H]1CCCCO[C@H](CN(C)C(=O)NC2CCCCC2)[C@@H](C)CN([C@H](C)CO)C(=O)c2cc(NS(=O)(=O)c3ccc(F)cc3)ccc2O1	-5.15%
COc1cncc(-c2cnc3sc(NCCc4ccccn4)nn23)c1	20.8%
Nc1nc2c(Br)ccc(Br)c2cc1C(=O)NCCc1ccccc1	-7.19%
COCCNC(=O)C[C@H]1CC[C@H]2[C@H](COc3ccc(NC(=O)C4CCOCC4)cc3C(=O)N2C)O1	-14%
Cc1ccc(-c2cn3cc(C)ccc3n2)cc1	102% (active)
CCN1[C@@H]2Cn3c(ccc(-c4cccc(OC)c4)c3=O)[C@H]1[C@@H](C(=O)N(C)C)[C@@H]2CO	-2.29%
CC(C)NC(=O)Nc1ccc2c(c1)CC(=O)N([C@H](C)CO)C[C@@H](C)[C@@H](CN(C)C(=O)Nc1ccc3c(c1)OCO3)O2	-3.26%
COCC(=O)N1CCCCN2[C@H](CO)[C@H](c3ccc(C#Cc4ccc(OC)cc4)cc3)[C@H]2C1	-13.1%
O=C(C[C@H]1C=C[C@@H](NC(=O)C2CCOCC2)[C@@H](CO)O1)NCC1CCCCC1	25%
CCOc1ccc(NC(=O)N2CCN(CC)CC2)cc1	-10.6%
COc1cccc(C2SCC(=O)N2c2cccc(C)c2)c1OC (stereo unspecified)	7.83%
Cc1ccc(S(=O)(=O)Nc2ccc3c(c2)C(=O)N([C@H](C)CO)C[C@H](C)[C@H](CN(C)S(=O)(=O)c2ccc(F)cc2)O3)cc1	2.4%
O=C(C[C@H]1C=C[C@@H](NC(=O)Nc2cc(F)ccc2F)[C@H](CO)O1)NCCCN1CCOCC1	-7.04%
Cc1ccc2oc(=O)c3cnn(CC(=O)N4CCCCCC4)c3c2c1	15.6%
C/C(=N/OC(=O)c1c(-c2c(F)cccc2Cl)noc1C)c1cnccn1	32.3%
COc1cccc2cc(/C(C)=N/NC(=O)c3ccco3)oc12	-27.1%
c1c2c(cc3sc(N4CCCCC4)nc13)OCCO2	85.3% (active)

Structure (SMILES)	inhibition
C[C@@H]1CN([C@@H](C)CO)S(=O)(=O)c2ccc(-c3ccc(C#N)cc3)cc2O[C@H]1CN(C)Cc1ccccn1	12.2%
C[C@H](NC(=O)C[C@@H]1CC[C@@H]2[C@H](COC[C@@H](O)CN2Cc2cc(F)ccc2F)O1)c1ccccc1	4.84%
COc1ccc(-c2nc(-c3ccccc3)no2)c(OC)c1	91.2% (active)
CCc1sc(N2[C@@H](C#N)[C@@H](c3ccccc3-c3ccccc3)[C@@H]2CO)nc1C	0.259%
CCCC(=O)N1CC2(CN(C(=O)NC(C)C)C2)c2c([nH]c3cc(OC)ccc23)[C@@H]1CO	0.057%
COc1cccc2c1C(=O)c1c(O)c3c(c(O)c1C2=O)CC(O)(C(C)=NNC(=O)c1ccc(Cl)c(Cl)c1)CC3OC1CC(N)C(O)C(C)O1 (stereo unspecified)	96.4% (active)
C[C@@H]1CN([C@@H](C)CO)C(=O)c2cc(C3=CCCC3)cnc2O[C@H]1CN(C)C(=O)c1ccccn1	-11.6%
CS(=O)(=O)N1[C@H](C#N)[C@H](c2ccc(C#CC3CCCC3)cc2)[C@H]1CO	-37.6%
CN(C)CCNC(=O)c1ccc(Cl)c2cc3ccccc3nc12	86.6% (active)
Cc1noc(C)c1S(=O)(=O)N(C)C[C@@H]1OCCCC[C@@H](C)Oc2ccc(NC(=O)c3ccccc3)cc2C(=O)N([C@@H](C)CO)C[C@@H]1C	12.5%
Cc1ccc(N2CCN(c3ccc([N+](=O)[O-])cn3)CC2)c(C)c1	4.63%
Clc1ccc(-c2cc(C3CCNCC3)[nH]n2)c(Cl)c1	2.21%
Cc1ccnc(N2C(=O)c3ccccc3C2Nc2ccc3c(c2)OCCO3)c1 (stereo unspecified)	66.5% (active)
COc1cccc(/C=C/c2ccc3ccccc3n2)c1OC(C)=O	84.6% (active)
O=C(C[C@H]1C[C@@H]2c3cc(NC(=O)CC4CC4)ccc3O[C@@H]2[C@H](CO)O1)NCc1cccnc1	2.45%
O=S(=O)(Cc1noc(-c2ccc(OC(F)(F)F)cc2)n1)c1ccc(F)cc1	-18.2%
CCOC(=O)/C=C/c1ccccc1O	-29.5%
O=C(Nc1ccc2c(c1)[C@H]1C[C@@H](CC(=O)N3CCc4ccccc4C3)O[C@H](CO)[C@H]1O2)Nc1ccccc1F	12.8%
Cc1cc(C(=O)CSc2nc(N)cc(=O)[nH]2)c(C)n1-c1cccc(F)c1	1.57%
O=C(CNCc1ccc(Cl)cc1)Nc1cccc(C(=O)O)c1	22.7%
COc1ccc(S(=O)(=O)N(C)C[C@@H]2Oc3c(NS(=O)(=O)c4ccccc4)cccc3C(=O)N([C@@H](C)CO)C[C@@H]2C)cc1	-7.82%
O=C(Nc1nc2ccccc2s1)c1ccc2c(c1)OCO2	79.6% (active)
CCNC(=O)C[C@@H]1CC[C@H]2[C@@H](COC[C@@H](O)CN2C(=O)c2cc(Cl)cc(Cl)c2)O1	11.4%
COc1ccc(S(=O)(=O)N[C@H]2C=C[C@@H](CC(=O)O)O[C@@H]2CO)cc1	14.6%
COc1ccc(-c2cn(CC[C@@H]3CC[C@@H](NC(=O)CCN4CCCCC4)[C@@H](CO)O3)nn2)cc1	-11.8%
